In PubChem BioAssay (NCATS):
Inconclusive results are not listed. Active and inactive are the calls of the source. Calls come from the whole dose curve; as a rule, active = well fitted cell-killing curve with a large enough effect; inconclusive = small, poorly fitted or top-dose-only effect; inactive = no such curve, though single readings can be large or run the other way.

assay: qHTS of pediatric cancer cell lines to identify multiple opportunities for drug repurposing: Primary screen for Rh30 cells (AID 1347107); settings: Rh30 rhabdomyosarcoma viability, CellTiter-Glo luminescence, 48 h; series mostly up to 46 µM; activity change, negative = cytotoxic: at the top concentration; note: % is set by controls: 0 for no effect and ±100 for the full control effect; nearly all actives have a fitted effect of over 75% in size
Outline: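 Cells (500-1,000/well) in growth media were settled 5 h at 37 degrees C, then given compounds for 48 h. Viability was read as CellTiter-Glo luminescence. Primary runs used MIPE at 11 points (0.78 nM-46 µM) and NPC at 8 points (0.59 nM-46 µM); follow-ups used 11 points.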

SMILES	activity change, negative = cytotoxic
CCCCOc1ccc(C(=O)CCN2CCCCC2)cc1	-1.6% (inactive)
COc1ccc(CN2CCN(C(c3ccc(F)cc3)c3ccc(F)cc3)CC2)c(OC)c1OC	-2.03% (inactive)
COC(=O)C1=C(C)NC(C)=C(C(=O)O[C@@H]2CCCN(Cc3ccccc3)C2)[C@@H]1c1cccc([N+](=O)[O-])c1	0.905% (inactive)
CCCCS(=O)(=O)N[C@@H](Cc1ccc(OCCCCC2CCNCC2)cc1)C(=O)O	18.1% (inactive)
CCOc1ccc(Cc2nccc3cc(OCC)c(OCC)cc23)cc1OCC	-6.62% (inactive)
C[C@H](CCC(=O)O)[C@H]1CC[C@H]2[C@@H]3C(=O)C[C@@H]4CC(=O)CC[C@]4(C)[C@H]3CC(=O)[C@]12C	35.2% (inactive)
CCCCCCCCCCCCCCCCOP(=O)([O-])OCC[N+](C)(C)C	18.3% (inactive)
CC(=O)Nc1c(I)cc(I)c(C(=O)O)c1I	12.3% (inactive)
COc1cc(-c2ccc(=O)[nH]n2)ccc1OC(F)F	-0.846% (inactive)
CN(C)CC/C=C1\c2ccccc2Sc2ccc(Cl)cc21	14.5% (inactive)
CC[C@@H](CO)NCCN[C@@H](CC)CO	13.2% (inactive)
Oc1ccc(Cl)c2cccnc12	12.5% (inactive)
c1ccc(-c2ccc(C(c3ccccc3)n3ccnc3)cc2)cc1 (stereo not given)	12.4% (inactive)
Cc1cc(O)c(C(C)C)cc1Cl	24.2% (inactive)
c1ccc(CNCCNCc2ccccc2)cc1	16.7% (inactive)
CCN1CCCC1=O	22.2% (inactive)
C=C(CC)C(=O)c1ccc(OCC(=O)O)c(Cl)c1Cl	6.23% (inactive)
CCCCOc1ccc(OCCCN2CCOCC2)cc1	18.9% (inactive)

SMILES	activity change, negative = cytotoxic
CCN(CC)CCOC(=O)C(c1ccccc1)C1CCCCC1 (stereo not given)	1.1% (inactive)
C=CCc1ccc(O)c(OC)c1	17.1% (inactive)
CC(=O)N/N=C/c1ccc([N+](=O)[O-])o1	-7.19% (inactive)
Oc1c(I)cc(Cl)c2cccnc12	6.12% (inactive)
O=C(OCC(O)CO)c1ccccc1Nc1ccnc2cc(Cl)ccc12 (stereo not given)	-0.0723% (inactive)
Cc1c(C(C)C)c(=O)n(-c2ccccc2)n1C	19% (inactive)
CCCCCCCCCCOCC(O)CN (stereo not given)	6.04% (inactive)
Cc1c(N(C)CS(=O)(=O)O)c(=O)n(-c2ccccc2)n1C	16.6% (inactive)
COC1=CC(=O)C[C@@H](C)[C@]12Oc1c(Cl)c(OC)cc(OC)c1C2=O	18.6% (inactive)
COC(=O)CCc1ccc(OCC(O)CNC(C)C)cc1 (stereo not given)	12.5% (inactive)
Nc1ccc(C(=O)Nc2ccccc2N)cc1	11.6% (inactive)
N[C@@H](CCC(=O)N[C@@H](CS)C(=O)NCC(=O)O)C(=O)O	18.9% [at 16.1 µM] (inactive)
CCCSS/C(CCO)=C(\C)N(C=O)Cc1cnc(C)nc1N	2.34% (inactive)
NC(=NCCCCCCN=C(N)/N=C(\N)Nc1ccc(Cl)cc1)/N=C(\N)Nc1ccc(Cl)cc1	-16.6% (inactive)
CCOC(=O)[C@H](CCc1ccccc1)N[C@@H](C)C(=O)N1Cc2ccccc2C[C@H]1C(=O)O	5.31% (inactive)
O=C1[C@H]2CCCC[C@H]2C(=O)N1CCCCN1CCN(c2nsc3ccccc23)CC1	3.71% (inactive)
Oc1c(I)cc(I)c2cccnc12	-6.28% (inactive)
COc1cc2c(cc1OC)C(C(C(=O)N(CCc1ccc(OC)c(OC)c1OC)CCc1ccc(OC)c(OC)c1OC)c1ccccc1)=NCC2 (stereo not given)	1.09% (inactive)

assay: qHTS of pediatric cancer cell lines to identify multiple opportunities for drug repurposing: Primary screen for Rh41 cells (AID 1347108); settings: Rh41 rhabdomyosarcoma viability, CellTiter-Glo luminescence, 48 h; series mostly up to 46 µM; activity change, negative = cytotoxic: at the top concentration;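 note: luminescence drop marks cytotoxic hits; nearly all actives have a fitted effect of over 70% in size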
Outline: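 Phenotypic viability qHTS, 48 h compound exposure, CellTiter-Glo luminescence read-out; multi-concentration dosing so that potency and efficacy derive directly from the primary screen's curves.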

SMILES	activity change, negative = cytotoxic
CCCCS(=O)(=O)N[C@@H](Cc1ccc(OCCCCC2CCNCC2)cc1)C(=O)O	24.5% (inactive)
C[C@H](CCC(=O)O)[C@H]1CC[C@H]2[C@@H]3C(=O)C[C@@H]4CC(=O)CC[C@]4(C)[C@H]3CC(=O)[C@]12C	23.7% (inactive)
CC(=O)Nc1c(I)cc(I)c(C(=O)O)c1I	21.5% (inactive)
COc1cc(-c2ccc(=O)[nH]n2)ccc1OC(F)F	1.97% (inactive)
CC[C@@H](CO)NCCN[C@@H](CC)CO	19.3% (inactive)
Cc1cc(O)c(C(C)C)cc1Cl	34.5% (inactive)
c1ccc(CNCCNCc2ccccc2)cc1	18.4% (inactive)
CCN1CCCC1=O	30.8% (inactive)
CCCCOc1ccc(OCCCN2CCOCC2)cc1	9.86% (inactive)
C=CCc1ccc(O)c(OC)c1	19.3% (inactive)
Cc1c(C(C)C)c(=O)n(-c2ccccc2)n1C	8.44% (inactive)
Cc1c(N(C)CS(=O)(=O)O)c(=O)n(-c2ccccc2)n1C	29.2% (inactive)
COC(=O)CCc1ccc(OCC(O)CNC(C)C)cc1 (stereo not given)	11.4% (inactive)
N[C@@H](CCC(=O)N[C@@H](CS)C(=O)NCC(=O)O)C(=O)O	8.93% [at 16.1 µM] (inactive)
